# Experimental data reported in PubChem BioAssay AID463173 (ICCB-Longwood Screening Facility, Harvard Medical School, 2010).
# The campaign covered roughly 52,000 compounds. About 4,300 (8.3%) were called active. Many of the other results were omitted from the sample, so actives are more common in it than they were. A number with no mark means an inactive call. Rule as the data show it: active = survival mostly below about 52% (no sharp cut-off); inactive = mostly above about 56%.
# Test system: DeltatarO mutant
# Experiment: growth inhibition of S. aureus wild type versus tarO mutant, primary screen, teichoic acid synthesis inhibitors, RN4220, OD600 (AID 463173)
# Conditions: OD600, 18 h, active compounds read low, screened at 18.75 µg/mL (by protocol)
row,SMILES,survival
1,O=C(Nc1ccc(C(=O)N2CCN(c3ccccc3)CC2)cc1)c1nsc2ccccc12,-1% (active)
2,COc1ccc2sc(N(Cc3cccnc3)C(=O)c3cccs3)nc2c1,76%
3,COc1ccccc1NC(=O)C(=O)c1cc(C)n(-c2cc(C)cc(C)c2)c1C,117%
4,COc1ccc(CCn2nnnc2CN2CCN(Cc3ccccc3)CC2)cc1OC,82%
5,Cc1ccc(Cl)cc1N1CCN(C(=O)c2cc3c(=O)n(C)c4ccccc4c3s2)CC1,56%
6,COCC(=O)Nc1c(C(=O)Nc2ccc(C)cc2)oc2ccccc12,86%
7,CC1CCc2nc(NC(=O)Cc3ccc(Cl)cc3)sc2C1 (stereo unspecified),46% (active)
8,O=C(Nc1nc2n(n1)C(c1ccc(F)cc1)C=C(c1ccccc1)N2)c1ccc(Cl)cc1 (stereo unspecified),48%
9,Cc1ccc2oc(-c3ccc(NC(=O)c4oc5ccc(Cl)cc5c4C)cc3)nc2c1,66%
10,COC(=O)c1c(NC(=O)CCCOc2cccc(C)c2)sc2c1CCC2,15% (active)
11,CC(=O)c1cc2c(cc1N/C(=N/S(=O)(=O)c1ccccc1)c1ccc(Cl)cc1)OCO2,0% (active)
12,O=C(CCn1cccn1)NCc1ccc(Cl)cc1,73%
13,COc1ccc(N2C(=O)C(CC(=O)Nc3ccccc3)N(CCC3=CCCCC3)C2=O)cc1 (stereo unspecified),72%
14,C=CCn1c(Br)nc2c1c(=O)n(C)c(=O)n2C,73%
15,CCOc1ccc(CCNC(=O)c2cccc(-n3c(C)nc4cccnc43)c2C)cc1,79%
16,COc1ccc(-c2nc3ccc(NS(=O)(=O)c4ccc(C)cc4)cc3o2)cc1,45%
17,Cc1cc(Nc2cccc(F)c2)n2nc(-c3ccco3)nc2n1,89%
18,COc1ccc(OC)c(NC(=O)CSc2nc3ccccc3nc2N2CCCCC2)c1,5% (active)
19,COc1ccc(NC(=O)Cn2nnnc2-c2ccccc2F)c(C)c1,74%
20,CN(Cc1ccccc1)c1ccc(-c2nc(-c3ccco3)no2)cc1[N+](=O)[O-],52%
21,COC(=O)Cn1c(SCCOc2ccccc2Cl)nc2ccccc21,42% (active)
22,CCOC(=O)CNC(=O)Nc1cc(C(=O)NCc2ccc(C(C)C)cc2)ccc1N1CCCC1,93%
23,Cc1cccc(Cn2c(=O)n3nc(-c4ccccc4)nc3c3ccccc32)c1,-16% (active)

row,SMILES,survival
1,COc1cc(-c2nc(Cn3nnc(C(=O)Nc4cccc(Cl)c4)c3C)c(C)o2)cc(OC)c1OC,80%
2,CN(C)S(=O)(=O)c1ccc(C(=O)Nc2c(C(=O)Nc3ccc(F)cc3)oc3ccccc23)cc1,73%
3,COc1ccc(NCc2cccn2-c2nnc(N3CCCCCC3)s2)cc1,71%
4,Cc1ccc2sc(N(CCCN(C)C)C(=O)c3ccco3)nc2c1C,128%
5,CCOC(=O)c1ccccc1NC(=O)c1c2c(nc3ccccc13)C(=O)N(C1CCCCC1)C2,75%
6,CCOC(=O)N1CCC(NC(=O)c2ccc3c(c2)N(Cc2ccccc2C)C(=O)c2ccccc2S3=O)CC1 (stereo unspecified),53%
7,CCOc1ccccc1CNC(=O)CSc1nnc(C)c2c(C)n(-c3ccccc3)nc12,83%
8,O=C(Cn1c(-c2ccccc2)noc1=O)Nc1cccc(Cl)c1Cl,98%
9,CCCc1nc2ccccc2n1CC(O)COc1ccc(C(=O)OC)cc1 (stereo unspecified),64%
10,CCOc1ccc(CNC(=O)Cn2cc3c(n2)-c2c(oc(C(=O)N4CCOCC4)c2C)CC3)cc1,72%
11,Cc1cn2c(=O)cc(COc3ccc(Cl)cc3)nc2s1,53%
12,CCOc1ccc(NC(=O)CSc2cn(CC(=O)N3CCOCC3)c3ccccc23)cc1,95%
13,Cc1ccc(N2CCN(C(=O)NCc3noc4ccc(C)cc34)CC2)c(C)c1,54%
14,COc1ccc(N(C(=O)COc2c(C)cccc2C)S(=O)(=O)c2ccc(Cl)cc2)cc1,73%
15,Cc1ccc(NC(=O)Cn2cc(C(=O)C3CCCCC3)c3ccccc32)c(C)c1,78%
16,CCOC(=O)c1ccc(NC(=O)c2nn(C)c3c2COc2ccccc2-3)cc1,106%
17,COc1ccc(NC(=O)Cn2c(=O)n(Cc3nc(C)no3)c(=O)c3cc4c(cc32)OCO4)cc1,99%
18,CCOC(=O)c1cc(S(=O)(=O)Nc2ccccc2OCC)[nH]n1,72%
19,CC(C)N(C(=O)c1cc2c(Cl)nc3ccccc3c2s1)C1CCCCC1,16% (active)
20,CCOc1ccc(-n2c(C)nc3c(cnn3-c3ccc(C)cc3)c2=O)cc1,76%
21,CCC(C)NC(=O)c1c(-c2ccccc2)c(-c2ccccc2)nn(C)c1=O (stereo unspecified),50%
22,COCCCNC(=O)Cn1c(=O)nc(-c2ccccc2)c2ccccc21,78%
23,COc1ccc(-c2nc3sc(CCNC(=O)c4ccccc4C)c(C)n3n2)cc1,77%

row,SMILES,survival
1,Cc1ccc(-n2ncc3c(N4CCCCCC4)ncnc32)cc1Cl,102%
2,Cc1ccc(C(=O)c2cn(CC(=O)NCc3ccccc3)c3nc(C)ccc3c2=O)cc1,95%
3,CCOC(=O)C1CCCN(c2c3c(nc4cc(-c5ccc(F)cc5)nn24)CCCC3)C1 (stereo unspecified),76%
4,CCC(C)c1ccc(OCC(=O)Nc2cccc(-c3nc4ncccc4o3)c2)cc1 (stereo unspecified),19% (active)
5,CC(=O)C1=C(OC(=O)C(C)C)c2ccccc2S(=O)(=O)N1Cc1ccccc1,104%
6,CC1=CCC2(CO)COC(c3ccccc3O)C1C2 (stereo unspecified),90%
7,Cc1cc(NC(=O)c2oc3c(c2C)-c2[nH]ncc2CC3)ccc1Br,3% (active)
8,COC(=O)C1=CNC=C(C(=O)OC)C1c1ccc(Cl)cc1,88%
9,CCN1CCN(Cc2c(O)ccc3oc(C)c(C(=O)Nc4ccc(OC)c(Cl)c4)c23)CC1,66%
10,CC(=O)c1cccc(NC(=O)C(C)n2c(=O)cc(-c3ccccc3)c3c(C)nn(C)c32)c1 (stereo unspecified),102%
11,COc1cc(C(=O)NCC(c2cccnc2)N2CCc3ccccc3C2)cc(OC)c1OC (stereo unspecified),76%
12,Cc1cccc(NC(=O)N2CCN3CCCCC3C2)c1C (stereo unspecified),77%
13,CCOCCCNC(=O)CN1C(=O)COc2ccc(S(=O)(=O)N3CCCC3)cc21,87%
14,COc1ccc(CCNC(=O)c2nc(SCc3ccc(F)cc3)ncc2Cl)cc1OC,46% (active)
15,CC(C)c1ccc(NS(=O)(=O)c2ccc3nc(-c4ccccc4)[nH]c3c2)cc1,67%
16,CC1N=C2c3ccccc3N=C(SCC(=O)NCCc3ccccc3)N2C1=O (stereo unspecified),52% (active)
17,Cc1csc2nc(CCNS(=O)(=O)c3ccccc3)cn12,79%
18,Cc1ccc(C)c(N2CCN(S(=O)(=O)c3cn(C)c(C)n3)CC2)c1,72%
19,CC(=O)c1ccc(NC(=O)c2cn(-c3ccccc3)nc2-c2ccc(Br)cc2)cc1,75%
20,Cc1cc2oc(C(=O)Nc3ccc(S(=O)(=O)N4CCC(C)CC4)cc3)cc(=O)c2cc1C,72%
21,CCOc1ccc(NS(=O)(=O)c2ccc3[nH]cc(C(=O)N4CCCC4)c(=O)c3c2)cc1,85%
22,Cc1ccc2c(=O)c(C(=O)c3ccc(F)cc3)cn(CC(=O)Nc3ccc4c(c3)OCCO4)c2n1,77%
23,COc1ccc(-c2nsc(NC(=O)c3cccc(OC)c3)n2)cc1,85%

row,SMILES,survival
1,CCc1ccccc1NC(=O)c1nc(-c2ccncc2)no1,46%
2,Cc1ccc(-c2nc3cccnc3s2)cc1NC(=O)C(C)C,112%
3,CCN(CC)c1ccc(NC(=O)CCc2c(C)nc3ncnn3c2C)c(C)c1,115%
4,CC(C)C(=O)c1cn(CC(=O)NCc2cccs2)c2ccccc12,88%
5,CC(C)c1cnc2c(c1SCC(=O)N1CCCCC1)c(=O)n(C)c(=O)n2C,107%
6,CC1(N2CCOCC2)CC(=O)N(c2ccccc2)O1 (stereo unspecified),62% (active)
7,CCOc1ccc(C(=O)Nc2ccc(-c3nc4ccccc4s3)c(C)c2)cc1OCC,99%
8,O=C(CCC1N=C2c3ccccc3N=C(SCC(=O)Nc3ccccc3F)N2C1=O)NCc1cccs1 (stereo unspecified),96%
9,CCCNC(=O)c1ccc2c(c1)nc(C)n2-c1cccc(C)c1,83%
10,O=C(O)CCc1ccc(-c2ccc(Cl)cc2)n1-c1cccc(C(F)(F)F)c1,23% (active)
11,CCCOc1cccc(C(=O)NCc2cccnc2)c1,81%
12,CC(C)c1ccccc1NC(=O)CN(c1ccccc1)S(=O)(=O)N(C)C,81%
13,CCOc1ccc(NC(=O)CSc2nnc3scc(-c4ccc(Cl)cc4)n23)cc1,48%
14,CCCc1nn2c(=O)cc(COC(=O)c3ccc(NC(=O)c4cccs4)cc3)nc2s1,69%
15,Cc1cc2nc(-c3cccc(NC(=O)COc4ccc(Cl)c(C)c4)c3)oc2cc1C,64%
16,CCOc1ccc(-c2nonc2NC(=O)c2ccc(C)cc2)cc1OCC,100%
17,Cc1cc(N2CCN(c3cccc(C)c3C)CC2)n2nc(C)c(-c3ccc(Cl)cc3)c2n1,87%
18,COc1ccc(OC)c(CCNC(=O)CCCn2c(=O)c3cccn3c3ccccc32)c1,77%
19,COc1cc(NC(=O)C(NS(=O)(=O)c2ccc3c(c2)CCCC(=O)N3)C(C)C)cc(OC)c1 (stereo unspecified),71%
20,Cc1cc(C)c2oc(C(=O)NCCc3ccc(S(N)(=O)=O)cc3)cc(=O)c2c1,63%
21,COc1ccc(N2CCN(CC(O)COc3ccccc3C(C)(C)C)CC2)cc1 (stereo unspecified),-8% (active)
22,Cc1ccc(Sc2c(C)nn(C(C)(C)C)c2OC(=O)C(C)(C)C)cc1,-10% (active)
